ID4 SMM – binds human ID4 protein on microarray. small molecule microarray, Flag-ID4 binding, fluorescence F/B. 1.2% of 31,000 active. AID 624137. calls only; call rule not given here;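 note: a binder raises fluorescence above local background on the spot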
Target sequence (P47928 whole entry, looked up): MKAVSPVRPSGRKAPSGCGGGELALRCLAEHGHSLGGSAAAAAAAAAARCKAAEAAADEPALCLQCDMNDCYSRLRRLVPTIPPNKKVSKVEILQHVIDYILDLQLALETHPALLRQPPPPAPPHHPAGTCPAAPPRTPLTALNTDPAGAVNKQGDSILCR
STK33 kin inh – blocks human STK33 kinase activity. Q9BYT3. ADP-Glo luminescence, MBP substrate. inhibition, % at 12.5 µM. 0.44% of 27,000 active; in the data active = inhibition above about 20%; inconclusive = no clear call, values can overlap the other calls
p53 PUMA act – restores mutant p53 pathway signaling in SW480 cells; SW480 PUMA-promoter luciferase, p53 mutant reactivation; activation, % at 9.98 µM; 1.5% of 28,000 active; AID 624151; in the data active = activation above about 52%; inconclusive = no clear call, values can overlap the other calls
* marks the source's active call; other numbers are inactive results; i = inactive; ? = inconclusive; nt = no result shown; + = active, no number. This is a sample that favours compounds with a hit; in the whole collection about 2% have one here.

SMILES	ID4 SMM	STK33 kin inh	p53 PUMA act
Cc1nc(SCC(=O)Nc2c(C)cccc2C)n[nH]1	i	-8.8	-9.3
Cc1ccc(-c2nnc(N3CCN(C(=O)CSc4nc(C)cc(C)n4)CC3)c3ccccc23)cc1	+	0.8	-11.0
Cc1cccc(OCC(=O)Nc2cccc(-c3nc4cc(C)ccc4o3)c2)c1	i	-2.6	86.1*
C[C@@H]1CN([C@H](C)CO)C(=O)CCCn2nncc2CO[C@@H]1CN(C)Cc1ccc(Oc2ccccc2)cc1	+	-5.2	-1.7
CCc1ccc(-n2c(SCC(=O)c3ccc(Cl)cc3)nnc2-c2ccncc2)cc1	i	-1.1	-7.4
COc1cccc(OCCCCSc2ncccn2)c1	i	-3.1	18.3
Cc1[nH]c2ccccc2c1C(=O)CSc1nc2ccccc2[nH]1	i	0.5	62.1*
CSc1ccccc1NC(=O)C(C)n1nc(C)c([N+](=O)[O-])c1C (configuration not stated)	i	-9.4	-1.8
Cc1cc(C)n2nc3nc(N4CCOCC4)nc(-c4ccc(C(C)C)cc4)c3c2n1	i	nt	-27.5
COc1ccc(-c2cn(CCNC(=O)[C@H](Cc3ccccc3)NS(=O)(=O)c3ccc(C)cc3)nn2)cc1OC	+	nt	nt
C[C@@H]1CN([C@@H](C)CO)C(=O)c2cc(-c3ccccc3)cnc2O[C@H]1CN(C)C(=O)c1cccc(F)c1	i	nt	nt
Cc1cc(C(F)(F)F)c(C#N)c(SCC(=O)Nc2ccc(Cl)cc2)n1	i	0.8	124.4*
CO[C@H]1O[C@H](CO)[C@@H](OC(=O)Nc2ccc3c(c2)OCO3)[C@@H]2OC(=O)[C@H](Cc3ccccc3)C/C=C/C[C@@H](Cc3ccccc3)C(=O)O[C@@H]12	nt	4.9	nt
CC(NS(=O)(=O)c1ccc(Br)cc1)C(=O)Nc1cccc(C(F)(F)F)c1 (configuration not stated)	i	-4.8	-10.6
COc1cc(-c2cc(=O)c3c(O)c(OC)c(OC)c(OC)c3o2)cc(OC)c1OC	i	1.5	-17.5
C[C@@H]1O[C@@H](O[C@@H]2[C@@H](O)[C@H](O[C@@H]3[C@@H](O)[C@@H](O)[C@H](O[C@H]4[C@H](OC(=O)[C@]56CCC(C)(C)C[C@H]5C5=CCC7[C@@]8(C)C[C@H](O)[C@H](O[C@@H]9O[C@H](C(=O)O)[C@@H](O)[C@H](O)[C@H]9O)[C@@](C)(CO)C8[C@H](O)C[C@@]7(C)[C@]5(C)C[C@H]6O)OC[C@H](O)[C@@H]4O)O[C@H]3C)OC[C@H]2O)[C@H](O)[C@H](O)[C@H]1O (some centres not stated)	i	22.8*	nt
Cc1ccc([N+](=O)[O-])c(OCCSc2ncccn2)c1	i	3.3	?
C=C1C(=O)OC2CC1C(OC(C)=O)C/C(C)=C\CC/C(C)=C\CC[C@]2(C)O (some centres not stated)	nt	2.1	nt
O=C(COc1ccccc1)Nc1ccc2oc(-c3ccc(Cl)cc3Cl)nc2c1	i	-0.7	0.1
C[C@@H]1O[C@@H](O[C@H]2[C@H](OC(=O)[C@]34CCC(C)(C)C[C@H]3C3=CCC5[C@@]6(C)C[C@H](O)[C@H](O[C@@H]7O[C@H](C(=O)O)[C@@H](O)[C@H](O)[C@H]7O)[C@@](C)(CO)C6[C@H](O)C[C@@]5(C)[C@]3(C)C[C@H]4O)O[C@@H](CO)[C@@H]2O)[C@H](O)[C@H](O)[C@H]1O[C@@H]1OC[C@@H](O)[C@H](O[C@H]2OC[C@](O)(CO)[C@H]2O)[C@H]1O (some centres not stated)	i	-4.0	11.4
CCc1cc(C(=O)OC)c(NC(=O)CC2Nc3cccc4cccc(c34)NC2=O)s1 (configuration not stated)	i	9.6	-19.3
O=S(=O)(N[C@@H]1CCCN(Cc2cccc(OCCO)c2)C1)c1cc(C(F)(F)F)ccc1Cl	nt	-0.9	nt
N#CCCCN1C(=O)C(O)(CC(=O)c2ccc(Br)s2)c2ccccc21 (configuration not stated)	+	-1.5	-5.8
COc1ccc(OCC(=O)Nc2ccc(-c3nc4cc(C)ccc4o3)cc2)cc1	i	-1.1	-45.5
Cc1[nH]c2ccccc2c1C(=O)CSc1nc2ccccc2o1	i	0.7	31.5
SMILES	ID4 SMM	STK33 kin inh	p53 PUMA act
Cc1ccc(Cn2nc(C)cc2C(=O)Sc2ccccc2)cc1	nt	0.7	nt
C[C@H](CO)N1C[C@H](C)[C@H](CN(C)C(=O)c2cccc(F)c2)Oc2ncc(-c3ccccc3)cc2C1=O	+	nt	nt
Cc1c(-n2c(/C=C\c3ccc([N+](=O)[O-])o3)nc3ccccc3c2=O)c(=O)n(-c2ccccc2)n1C	i	-1.8	-72.9
CCc1cc2c(SCC(N)=O)ncnc2s1	i	0.3	-15.1
CCCCCCCCC[C@@H](O)CC(=O)CCc1ccc(O)c(OC)c1	i	1.7	6.1
CCc1ccc2oc(-c3cccc(NC(=O)COc4ccccc4)c3)nc2c1	i	2.8	82.0*
O=C(Nc1sc2c(c1C(=O)NCc1ccco1)CCCC2)c1ccc(F)cc1	i	7.6	-29.7
C[C@H](CO)N1C[C@H](C)[C@@H](CN(C)Cc2ccc(Oc3ccccc3)cc2)OCc2cnnn2CCCC1=O	i	0.1	1.4
Cc1ccccc1-c1nc2cc(NC(=O)COc3ccc(Br)cc3)ccc2o1	i	4.5	74.4*
Cc1cc(CNC(=O)c2cc(-c3ccccc3)nc3ccccc23)nn1C	i	-3.4	-5.3
Cc1cccc(OCC(=O)Nc2cccc(-c3nnc(-c4ccccc4)o3)c2)c1C	i	-0.2	67.7*
Nc1cccc(-c2cc3c(Oc4cccc(O)c4)ncnc3[nH]2)c1	nt	69.3*	2.4
CCOC(=O)CN(C)C1=NS(=O)(=O)c2ccccc21	i	1.3	-16.3
NC(=O)/C(=C/c1ccc2c(c1)OCO2)NC(=O)c1ccc(Br)cc1	i	nt	0.4
Cc1ccc(OCC(=O)Nc2cccc(-c3nc4ccccc4[nH]3)c2)cc1	i	-0.5	9.7
CCn1c(SCC(=O)Nc2ccc(C)cc2)nc2ccc(I)cc2c1=O	i	-4.8	9.7
Cc1cc(=O)[nH]c(SCCOc2cccc(Oc3ccccc3)c2)n1	i	-0.6	-10.8
Cc1cc(Br)ccc1NC(=O)CSc1nnc(-c2ccccc2O)n1-c1ccccc1	i	1.1	-5.8
OC(COCC1COc2ccccc2O1)CN1CCOCC1 (configuration not stated)	i	3.1	28.9
CC(C)(C)C(=O)CSc1ncnc2sc3c(c12)CCCC3	i	-1.1	71.0*
Cc1ccccc1-c1nc2cc(NC(=O)COc3ccc(Cl)cc3)ccc2o1	i	-3.8	71.4*
N#CCCN(CCC#N)C(=O)c1cc(-c2ccccc2)nc2ccccc12	+	0.1	3.6
Cc1ccc(S(=O)(=O)N[C@@H](Cc2ccccc2)C(=O)CCl)cc1	nt	8.2	-90.0
Cc1cc(C)c(C#N)c(SCC(O)CSc2ccc(Cl)cc2)n1 (configuration not stated)	i	-1.9	15.5
COc1cc(O)c2c(=O)cc(-c3ccccc3)oc2c1OC	i	22.8*	nt
SMILES	ID4 SMM	STK33 kin inh	p53 PUMA act
CC(NS(=O)(=O)c1ccccc1)C(=O)Nc1ccc(Cl)c(C(F)(F)F)c1 (configuration not stated)	i	-2.2	6.3
C[C@H]1CN([C@@H](C)CO)C(=O)c2cc(-c3cccc(F)c3)cnc2O[C@H]1CN(C)C(=O)Nc1cc(F)ccc1F	+	nt	-4.4
Cc1cc(C)c(C#N)c(SCC(=O)Nc2cc(C(F)(F)F)ccc2Cl)n1	i	-0.7	21.2
O=c1cc(-c2ccccc2)oc2cc(O)c(O)c(O)c12	nt	nt	-24.6
COc1cccc(C=NC=Nc2cccc(OC)c2)c1	i	nt	37.8
O=C(COc1ccc(Cl)cc1Cl)Nc1cccc(-c2nnc(-c3ccccc3)o2)c1	i	8.1	38.7
COc1cc2oc(-c3ccc(O)cc3)cc(=O)c2c(O)c1OC	i	59.8*	-16.8
Cc1ccc(OCC(=O)Nc2cccc(-c3nnc(-c4ccccc4)o3)c2)cc1	i	6.0	118.8*
Clc1cccc(C=NC=Nc2cccc(Cl)c2)c1	i	nt	72.9*
COC(=O)c1ccc(NC(=O)CN(c2ccc(C)cc2C)S(C)(=O)=O)cc1	i	6.4	18.7
O=C(Nc1ccccc1)C1=C[C@H](c2ccc3c(c2)Cc2ccccc2-3)C[C@H](OCc2ccc(CO)cc2)O1	i	2.7	nt
COc1cccc2oc(-c3ccccc3)cc(=O)c12	i	1.4	-38.6
